# From the supplement of paper PMC13094657
# Structures can show the parent of a compound that is named as a salt. ± gives the standard deviation of the averaged measurements.
# Columns and labels:
# MDA-MB-231 [1] = experiment: cell viability relative to vehicle unstimulated control (fraction); higher = more viable cells; details: pre-treatment time: 18 h then 24 h IFNg/TNF
# MDA-MB-231 [2] = experiment: kynurenine production, fold change vs DMSO IFNg/TNF control; higher = more kynurenine produced (less inhibition); details: pre-treatment time: 18 h then 24 h IFNg/TNF
# Outline: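 After trichloroacetic acid and p-dimethylaminobenzaldehyde treatment, supernatants were read at 492 nm, with 0–100 μM standards. These came from MDA-MB-231 cells (7 × 10^4/well, 96-well plates) pre-treated 18 h with natural products in 0.1% DMSO and then exposed 24 h to IFNγ (1 U/ml) and TNF (6.25 ng/ml) at 37°C. Values for kynurenine production are fold changes over same-plate cytokine-stimulated vehicle wells, averaged over duplicate plates in the first screening round.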
# 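Throughout, for cell viability relative to vehicle unstimulated control: viability of the cells left after supernatant collection, read with Deep Blue dye added for 4 h, as absorbance at 570 nm minus 600 nm.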
smiles,measurement,setting,value
O=C(O)C1=CO[C@@H](O[C@@H]2O[C@H](CO)[C@@H](O)[C@H](O)[C@H]2O)[C@H]2[C@@H]1C=C[C@]2(O)CO [Monotropein] (compound dose: 10 uM),cell viability,MDA-MB-231 [1],0.866 ± 0.046
same,kynurenine production,MDA-MB-231 [2],0.846 ± 0.13
C=C1[C@H](OC(=O)C(C)C)[C@@H](O)[C@@H](OC(C)=O)C(C)(C)/C=C/[C@H](C)[C@H](OC(C)=O)[C@@]2(O)C[C@@](C)(OC(C)=O)[C@H](OC(=O)c3ccccc3)[C@@H]2[C@H]1OC(C)=O [Jatrophane 4] (compound dose: 10 uM),cell viability,MDA-MB-231 [1],1.1 ± 0.017
same,kynurenine production,MDA-MB-231 [2],0.7528 ± 0.0061
C[C@H]1O[C@@H](O[C@H]2CC[C@@]3(C)[C@@H](CC[C@]4(C)[C@@H]3C=CC3=C5CC(C)(C)CC[C@]5(CO)[C@H](O)C[C@]34C)[C@]2(C)CO)[C@H](O)[C@@H](O[C@@H]2O[C@H](CO)[C@@H](O)[C@H](O)[C@H]2O)[C@H]1O [Saikosaponin B2] (compound dose: 10 uM),cell viability,MDA-MB-231 [1],1.047 ± 0.0068
same,kynurenine production,MDA-MB-231 [2],0.739 ± 0.04
CC1(C)CC[C@]2(C(=O)O[C@@H]3O[C@H](CO)[C@@H](O)[C@H](O)[C@H]3O)CC[C@]3(C)C(=CC[C@@H]4[C@@]5(C)CC[C@H](O[C@@H]6O[C@H](C(=O)O)[C@@H](O[C@@H]7O[C@@H](CO)[C@H](O)[C@H]7O)[C@H](O)[C@H]6O)C(C)(C)[C@@H]5CC[C@]43C)[C@@H]2C1 [Araloside A] (compound dose: 10 uM),cell viability,MDA-MB-231 [1],1.05 ± 0.032
same,kynurenine production,MDA-MB-231 [2],1.31 ± 0.014
CC(C)=CCC[C@](C)(O[C@@H]1O[C@H](CO[C@@H]2OC[C@H](O)[C@H](O)[C@H]2O)[C@@H](O)[C@H](O)[C@H]1O)[C@H]1CC[C@]2(C)[C@@H]1[C@H](O)C[C@@H]1[C@@]3(C)CC[C@H](O[C@@H]4O[C@H](CO)[C@@H](O)[C@H](O)[C@H]4O[C@@H]4O[C@H](CO)[C@@H](O)[C@H](O)[C@H]4O)C(C)(C)[C@@H]3CC[C@]12C [Ginsenoside Rb2] (compound dose: 10 uM),cell viability,MDA-MB-231 [1],0.968 ± 0.04
same,kynurenine production,MDA-MB-231 [2],0.88 ± 0.14
COC(=O)C[C@](O)(CCCC(C)(C)O)C(=O)O[C@@H]1C(OC)=C[C@]23CCCN2CCc2cc4c(cc2[C@H]13)OCO4 [Homoharringtonine] (compound dose: 10 uM),cell viability,MDA-MB-231 [1],0.382
same,kynurenine production,MDA-MB-231 [2],0.125 ± 0.08
C[C@@H]1CC[C@@]2(OC1)O[C@H]1C[C@H]3[C@@H]4CC=C5C[C@@H](O[C@@H]6O[C@H](CO)[C@@H](O)[C@H](O[C@@H]7O[C@H](CO)[C@@H](O)[C@H](O)[C@H]7O)[C@H]6O[C@@H]6O[C@@H](C)[C@H](O)[C@@H](O)[C@H]6O)CC[C@]5(C)[C@H]4CC[C@]3(C)[C@H]1[C@@H]2C [Gracillin] (compound dose: 10 uM),cell viability,MDA-MB-231 [1],0.0777 ± 0.08
same,kynurenine production,MDA-MB-231 [2],0.202 ± 0.016
COc1ccc(C[C@H]2COC(=O)[C@]2(O)Cc2ccc(O[C@@H]3O[C@H](CO)[C@@H](O)[C@H](O)[C@H]3O)c(OC)c2)cc1OC [Tracheloside] (compound dose: 10 uM),cell viability,MDA-MB-231 [1],0.8831 ± 0.0055
same,kynurenine production,MDA-MB-231 [2],0.824 ± 0.11
CC(/C=C/C=C(\C)C(=O)O)=C\C=C\C=C(C)\C=C\C=C(/C)C(=O)O [Transcrocetin meglumine salt] (compound dose: 10 uM),cell viability,MDA-MB-231 [1],1.02 ± 0.038
same,kynurenine production,MDA-MB-231 [2],0.737 ± 0.064
CC1(C(=O)O)CCC2(C)CCC3(C)C(=CC(=O)C4C5(C)CCC(O)C(C)(C)C5CCC43C)C2C1 (stereo not drawn) [18β-Glycyrrhetinic acid] (compound dose: 10 uM),cell viability,MDA-MB-231 [1],1.02 ± 0.17
same,kynurenine production,MDA-MB-231 [2],1.09 ± 0.18
CC1=C[C@H]2[C@@H](CC1)[C@H](C)CC[C@H]2[C@@H](C)C(=O)O [Dihydroartemisinic acid] (compound dose: 10 uM),cell viability,MDA-MB-231 [1],1.107 ± 0.0025
same,kynurenine production,MDA-MB-231 [2],0.998 ± 0.035
COC(=O)[C@H]1[C@H]2C[C@@H]3c4[nH]c5cc(OC)ccc5c4CCN3C[C@H]2C[C@@H](OC(=O)c2cc(OC)c(OC)c(OC)c2)[C@@H]1OC [Reserpine] (compound dose: 10 uM),cell viability,MDA-MB-231 [1],0.954 ± 0.028
same,kynurenine production,MDA-MB-231 [2],1.02 ± 0.067
C/C=C(/C)C(=O)O[C@H]1[C@H](O)[C@]2(COC(C)=O)[C@H](O)C[C@]3(C)C(=CC[C@@H]4[C@@]5(C)CC[C@H](O[C@@H]6O[C@H](C(=O)O)[C@@H](O[C@@H]7O[C@H](CO)[C@@H](O)[C@H](O)[C@H]7O)[C@H](O)[C@H]6O[C@@H]6O[C@H](CO)[C@@H](O)[C@H](O)[C@H]6O)[C@](C)(CO)[C@@H]5CC[C@]43C)[C@@H]2CC1(C)C [Isoescin IB] (compound dose: 10 uM),cell viability,MDA-MB-231 [1],1.08 ± 0.074
same,kynurenine production,MDA-MB-231 [2],0.802 ± 0.12
"C=C(C)[C@@H]1CC[C@@H](C)[C@@H]2CCC(C)=C[C@@H]21 [Amorpha-4,11-diene] (compound dose: 10 uM)",cell viability,MDA-MB-231 [1],1.01 ± 0.06
same,kynurenine production,MDA-MB-231 [2],0.961 ± 0.19
C=C1CC[C@@H]2[C@](C)(COC(=O)CCC(=O)O)[C@H](OC(=O)CCC(=O)O)CC[C@@]2(C)[C@@H]1/C=C/C1=CCOC1=O [Dehydroandrographolide succinate] (compound dose: 10 uM),cell viability,MDA-MB-231 [1],0.898 ± 0.11
same,kynurenine production,MDA-MB-231 [2],1.2 ± 0.089
"CCCCCCCCCC(=O)O[C@@H]1[C@@H](C)[C@@]2(O)[C@@H](C=C(COC(=O)Cc3ccc(O)c(OC)c3)C[C@]3(O)C(=O)C(C)=C[C@@H]23)[C@@H]2C(C)(C)[C@]12OC(=O)CCCCCCCCC [Phorbol 12,13-didecanoate 20-homovanillate] (compound dose: 10 uM)",cell viability,MDA-MB-231 [1],1 ± 0.024
same,kynurenine production,MDA-MB-231 [2],0.74 ± 0.024
CC1C(=O)OC2C(O)C34C5CC(C(C)(C)C)C36C(OC(=O)C6O)OC4(C(=O)O5)C12O (configuration not stated) [Ginkgolide B] (compound dose: 10 uM),cell viability,MDA-MB-231 [1],0.9 ± 0.12
same,kynurenine production,MDA-MB-231 [2],1.18 ± 0.033
O=c1ccoc2cc(O)cc(O)c12 [5.7-dihydroxychromone] (compound dose: 10 uM),cell viability,MDA-MB-231 [1],0.9229 ± 0.0012
same,kynurenine production,MDA-MB-231 [2],0.868 ± 0.023
C[C@H]1[C@H](C)CC[C@]2(C(=O)O[C@@H]3O[C@H](CO[C@@H]4O[C@H](CO)[C@@H](O[C@@H]5O[C@H](C)[C@H](O)[C@@H](O)[C@H]5O)[C@H](O)[C@H]4O)[C@@H](O)[C@H](O)[C@H]3O)CC[C@]3(C)C(=CC[C@@H]4[C@@]5(C)C[C@@H](O)[C@H](O)[C@@](C)(CO)[C@@H]5CC[C@]43C)[C@H]12 [Asiaticoside] (compound dose: 10 uM),cell viability,MDA-MB-231 [1],0.831 ± 0.1
same,kynurenine production,MDA-MB-231 [2],0.85 ± 0.17
C=C1C(=O)O[C@H]2C[C@H](C)C(/C=C/C(C)=O)=CC[C@H]12 [Xanthatin] (compound dose: 10 uM),cell viability,MDA-MB-231 [1],0.66 ± 0.18
same,kynurenine production,MDA-MB-231 [2],0.13 ± 0.042
O=C(/C=C/c1ccc(O)c(O)c1)O[C@H]1[C@H](O[C@@H]2O[C@H](CO)[C@@H](O)[C@H](O)[C@H]2O)[C@@H](O)[C@H](OCCc2ccc(O)c(O)c2)O[C@@H]1CO [Plantamajoside] (compound dose: 10 uM),kynurenine production,MDA-MB-231 [2],0.678 ± 0.24
CC(=O)OC(CC12C3C(C(C)C)CCC1(C)C1CCC4(CCCC42)N3C1)C(=O)C1(C)COC2(C)CCC1O2 (configuration not stated) [Daphniphylline] (compound dose: 10 uM),cell viability,MDA-MB-231 [1],1.01 ± 0.027
same,kynurenine production,MDA-MB-231 [2],0.75 ± 0.079
COC(=O)C1=CO[C@@H](O[C@@H]2O[C@H](CO)[C@@H](O)[C@H](O)[C@H]2O)[C@@H]2C(COC(C)=O)=C[C@H](O)[C@H]12 [Daphylloside] (compound dose: 10 uM),cell viability,MDA-MB-231 [1],0.999 ± 0.062
same,kynurenine production,MDA-MB-231 [2],0.888 ± 0.048
C[C@@H]1CC[C@]2(C(=O)O)CC[C@]3(C)C(=CC[C@@H]4[C@@]5(C)C[C@@H](O)[C@@H](O)C(C)(C)[C@@H]5CC[C@]43C)[C@@H]2[C@]1(C)O [Euscaphic acid] (compound dose: 10 uM),cell viability,MDA-MB-231 [1],0.933 ± 0.02
same,kynurenine production,MDA-MB-231 [2],0.804 ± 0.15
